# Results: PubChem BioAssay (Tox21)
# Inconclusive results are not listed. A call without a number means that no potency is given here. Calls of active or inactive are those of the source. Calls come from the whole dose curve.
# Biological target: Acetylcholinesterase (Homo sapiens) (UniProt P22303)
# Experiment: Acetylcholinesterase (AChE) small molecule antagonists: colormetric cell-based qHTS assay (AID 1347395); note: nearly all actives have a fitted effect of over 30% in size
# Conditions: SH-SY5Y cells AChE activity, colorimetric (Ellman); series mostly up to 115 µM
# Summary of the method: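 Homogeneous whole-cell format. SH-SY5Y cells seeded overnight, dosed with compound (30 min, 37 C, 5% CO2), then given DTNB/acetylthiocholine cocktail for 90 min at 37 C; colorimetric signal.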
# Acetylcholinesterase (Homo sapiens), sequence (P22303 whole entry, looked up): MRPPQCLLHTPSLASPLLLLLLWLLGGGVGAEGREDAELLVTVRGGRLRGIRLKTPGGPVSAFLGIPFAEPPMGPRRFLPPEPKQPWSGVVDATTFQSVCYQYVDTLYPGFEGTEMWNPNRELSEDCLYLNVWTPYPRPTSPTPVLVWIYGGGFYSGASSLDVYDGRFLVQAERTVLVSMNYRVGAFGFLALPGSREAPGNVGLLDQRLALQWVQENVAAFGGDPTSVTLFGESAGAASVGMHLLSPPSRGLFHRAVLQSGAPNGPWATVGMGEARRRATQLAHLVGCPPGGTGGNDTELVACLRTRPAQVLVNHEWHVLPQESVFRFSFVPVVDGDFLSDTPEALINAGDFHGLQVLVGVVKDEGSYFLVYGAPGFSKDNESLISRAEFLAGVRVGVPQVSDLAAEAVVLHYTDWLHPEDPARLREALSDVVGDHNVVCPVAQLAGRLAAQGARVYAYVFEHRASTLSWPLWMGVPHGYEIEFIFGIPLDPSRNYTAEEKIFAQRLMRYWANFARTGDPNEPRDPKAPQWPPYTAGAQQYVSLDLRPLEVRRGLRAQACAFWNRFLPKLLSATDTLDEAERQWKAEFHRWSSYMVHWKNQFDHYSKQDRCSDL
row,SMILES,Potency
1,CCCCC(CC)COCCC#N (centres undefined),inactive
2,CC(=O)OCCC1CCCCC1,inactive
3,CCN(CC)C(=O)C1CN2CCc3cc(OC)c(OC)cc3C2CC1OC(C)=O (centres undefined),inactive
4,CC(C)c1ccc2sc3ccccc3c(=O)c2c1,inactive
5,CC(C)c1cccc(O)c1,inactive
6,c1ccc2c(c1)ccc1ccccc12,inactive
7,COC(=O)c1ccccc1C,inactive
8,CN(C)CCCOC1(Cc2ccccc2)CCCCCC1,inactive
9,CC1(C)[C@@H]2CC[C@@]1(C)C(=O)C2,inactive
10,O=C(Cl)c1ccccc1[N+](=O)[O-],inactive
11,O=C(O)CCC(=O)C(=O)O,inactive
12,O=C(OCC1CCC2OC2C1)C1CCC2OC2C1 (centres undefined),inactive
13,CCOc1cc(NC(C)=O)ccc1C(=O)OC,inactive
14,C1N2CN3CN1CN(C2)C3,inactive
15,CCCCCCCCCCCCO,inactive
16,CCCCOCCOCCOCCCC,inactive
17,CN(C)Cc1ccccc1O,inactive
18,OC[C@H]1O[C@@H]2O[C@H]3[C@H](O)[C@@H](O)[C@@H](O[C@H]4[C@H](O)[C@@H](O)[C@@H](O[C@H]5[C@H](O)[C@@H](O)[C@@H](O[C@H]6[C@H](O)[C@@H](O)[C@@H](O[C@H]7[C@H](O)[C@@H](O)[C@@H](O[C@H]1[C@H](O)[C@H]2O)O[C@@H]7CO)O[C@@H]6CO)O[C@@H]5CO)O[C@@H]4CO)O[C@@H]3CO,inactive
19,CC(=O)OCc1ccccc1,inactive
20,CC12CCCC=C1C(=O)OC2=O (centres undefined),inactive
21,NCCOCCN,inactive
22,C=CCc1ccc(OC)c(OC)c1,inactive
23,C=CCSSCCC,inactive
24,C=CCCCCCCCCC(=O)OCC,inactive
